Hits are enriched below; roughly 19% of the tested compounds scored in any of these assays.
S-ASM inh: human S-ASM enzyme inhibition; actives 0.006% (n = 340,000); AID 504937; placental ASM, HMU-PC fluorogenic substrate, 60 min; Potency, µM (top dose mostly 57.5 µM), without a hit: at the highest dose activity change, negative = inhibition, hits mostly inhibitors; note: potency is the fitted concentration of half-maximal effect
Target sequence (P17405 47-631 limits assumed): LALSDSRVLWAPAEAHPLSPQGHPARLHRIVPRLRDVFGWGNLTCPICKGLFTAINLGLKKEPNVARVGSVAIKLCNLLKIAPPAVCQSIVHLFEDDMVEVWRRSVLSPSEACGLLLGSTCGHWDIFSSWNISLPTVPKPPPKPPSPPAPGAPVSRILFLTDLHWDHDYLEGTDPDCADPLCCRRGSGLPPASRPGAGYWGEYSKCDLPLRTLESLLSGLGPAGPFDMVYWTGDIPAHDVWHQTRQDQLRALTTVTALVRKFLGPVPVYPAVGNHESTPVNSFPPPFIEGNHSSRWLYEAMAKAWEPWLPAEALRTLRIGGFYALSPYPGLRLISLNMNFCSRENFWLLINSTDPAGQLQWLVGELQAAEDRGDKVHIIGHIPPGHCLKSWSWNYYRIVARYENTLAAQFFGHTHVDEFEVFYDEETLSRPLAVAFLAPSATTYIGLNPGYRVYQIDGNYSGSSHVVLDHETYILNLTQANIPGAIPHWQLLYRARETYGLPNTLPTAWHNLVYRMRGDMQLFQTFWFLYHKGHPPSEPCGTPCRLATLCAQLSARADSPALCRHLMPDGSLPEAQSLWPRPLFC
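Human placenta-derived ASM preincubated with compound 10 min at room temperature, then reacted with 9 uM (final) fluorogenic HMU-PC substrate for 60 min at 37 C. Stop solution raises pH to 10; fluorescence read at Ex 386/Em 447 nm.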
IL1B secr inh: blocks inflammasome-driven IL-1 beta release; THP-1 LPS/ATP IL-1B secretion, AlphaLISA, 16 h; active compounds read low; activity change, % at 57.5 µM; actives 4.7% (n = 360,000); AID 743279; in the data active = activity change below about -50%; inconclusive = mostly about -30% to -49%; note: % is set by controls: 0 for no effect and ±100 for the full control effect
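THP-1 cells pretreated 1 hr with compounds (up to 57.5 uM final), then stimulated with LPS (250 ng/mL final) plus ATP (1.25 mM final); secreted IL-1B measured by AlphaLISA after 16 hr, decreased signal indicating inhibition.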
TGFb SMAD3 inh: TGF-b pathway inhibition; actives 1.2% (n = 410,000); Potency, µM (highest dose often 46.1 µM), for inactives: at the highest dose activity, negative = inhibition, actives largely listed as inhibitors; HepG2 CAGA-GFP TGF-b/SMAD3 reporter, GFP fluorescence, 18 h; TGF-beta stimulated, 500 pg/mL final; note: potency is the fitted concentration of half-maximal effect; % is set by controls: 0 for no effect and ±100 for the full control effect; nearly all actives have a fitted effect of over 65% in size
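Read-out: total well GFP (ex488/em500-530) summed from mean per-cell fluorescence. Cells: HEPG2 CAGA-GFP, 1% FBS DMEM, 18 h at 37 degrees C with 500 pg/mL final TGF-beta. Unstimulated wells served as the full-inhibition control; stimulated DMSO wells = 0%.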
HepG2 tox: counter-screen for TGF-b inhibitors: cytotoxicity in HepG2 cells. Potency, µM (highest dose often 46.1 µM), without a hit: at the top dose activity change, negative = cytotoxicity, most hits filed as cytotoxic. actives 0.76% (n = 410,000). AID 588856. HepG2 CAGA-GFP viability, ATP luminescence, 18 h; note: potency is the fitted concentration of half-maximal effect
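CellTiter-Glo luminescence gave cytotoxicity after 18 hours at 37 degrees C. The cells were HepG2 CAGA-GFP in 1% FBS DMEM, stimulated with 500 pg/mL TGF-beta after compound addition. %Activity was normalised to no-cell wells (complete cell-killing) and DMSO (no toxicity), and curves were fitted and classified.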
TDP1 cell noCPT: qHTS for Inhibitors of human tyrosyl-DNA phosphodiesterase 1 (TDP1): qHTS in cells in absence of CPT; Potency, µM (doses to about 46.2 µM), inactives show top-dose activity change, negative = growth inhibition, actives largely listed as inhibitors; DT40 Tdp1-/- hTDP1 cells, no CPT, ATP luminescence, 48 h; actives 15% (n = 420,000); note: potency is the fitted concentration of half-maximal effect; % is set by controls: 0 for no effect and ±100 for the full control effect; nearly all actives have a fitted effect of over 55% in size
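Readout: luminescence from CellTiter-Glo after 30 min in the dark at RT. Cells: DT40 Tdp1-/- with stable hTDP1, 400/well. Exposure: compounds alone, ≥48 hr, 37 °C.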
TDP1 cell CPT: growth inhibition of DT40 Tdp1-/-;hTDP1 cells with camptothecin (screen for TDP1 inhibitors). actives 12% (n = 420,000). Potency, µM (highest dose often 46.2 µM), for the others: at the top dose activity change, negative = growth inhibition, most hits filed as inhibitors. AID 686979. chicken DT40 Tdp1-/-;hTDP1 cells + 20 nM CPT, ATP luminescence, 48 h; note: potency is the fitted concentration of half-maximal effect; % is set by controls: 0 for no effect and ±100 for the full control effect; nearly all actives have a fitted effect of over 55% in size
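Chicken DT40 Tdp1-/- cells complemented with human TDP1, 400 cells/well, exposed to compounds plus 20 nM camptothecin for at least 48 h at 37 C; viability read as ATP content by CellTiter-Glo luminescence.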
* = called active by the depositor; u = inconclusive; x = not tested or not shown; ! = not active in a repeat; [ ] = remark or other dose. Unless noted, calls come from the whole dose curve; as a rule, active = well fitted curve in the direction sought with a large enough effect; inconclusive = small, poorly fitted or top-dose-only effect, or another doubt; inactive = no such curve, though single readings can be large; an effect the other way counts as inactive or inconclusive.

SMILES | S-ASM inh | IL1B secr inh | TGFb SMAD3 inh | HepG2 tox | TDP1 cell noCPT | TDP1 cell CPT
COc1ccc(C(=O)Nc2cc(C)on2)cc1[N+](=O)[O-] | 2% | -13 | 11% | 8% | -4% | 11%
CCOc1ccc(C(=O)NC(=S)Nc2ccccc2N2CCCCC2)cc1[N+](=O)[O-] | -5% | 2 | -8% | -4% | u | 18µM*
O=C(c1ccco1)N1CCN(c2ncnc3c(-c4ccccc4)nsc23)CC1 | -15% | -7 | 1% | -15% | 21µM* | 18µM*
Cc1ccc(C)c(N2CCN(C(=O)CCS(=O)(=O)c3cc4c(cc3Cl)NC(=O)CO4)CC2)c1 | x | x | -18% | -20% | x | x
CC1=NC(=O)C(N=Nc2ccccc2)N1c1ccccc1 (centres undefined) | -14% | 4 | -27% | -24% | -14% | -6%
COC(=O)[C@@]12C[C@@H](CC(=O)NCc3ccc(C)o3)C(=O)N(CCc3ccc(OC)c(OC)c3)C1=CCC(C)(C)C2 | x | u | x | x | 8.2µM* | 9.2µM*
O=C(CSc1nc2ccc([N+](=O)[O-])cc2[nH]1)NC1CCCCC1 | -2% | 0 | -27% | -28% | 26µM* | u
CN(C(=O)c1cccc(NC(=O)Cc2ccc(NC(=O)C3CCCN(C(=O)C4CCCC4)C3)cc2)c1)C1CCCCC1 (centres undefined) | -7% | 31 | u | -1% | 16µM* | u
CC(=O)N1CCCc2ccc(NS(=O)(=O)c3ccc(C)c(C)c3)cc21 | -1% | 29 | -17% | -7% | u | 12µM*!
COc1cnc(-c2ccccc2)[nH]c1=O | 4% | -4 | 7% | 0% | -13% | -12%
Cc1ccccc1NC(=O)CSc1ccncc1 | 4% | -5 | -1% | 12% | -3% | -1%
COc1ccc(NC(=O)C2Cc3c(-c4cccc(F)c4)ccnc3O2)cn1 (centres undefined) | x | -16 | 15% | 11% | 16µM* | u
O=C(COC(=O)/C=C/c1cccc([N+](=O)[O-])c1)Nc1cccnc1Cl | 1% | 3 | 0% | -21% | -23% | 2%
CCC(C(=O)NCCc1ccc(OC)c(OC)c1)n1nc(C)c2sc3ccccc3c2c1=O (centres undefined) | x | x | u | -9% | 8.2µM* | 9.2µM*
COc1ccc(CCNC(=O)c2cc(C(=O)c3cc(C)ccc3O)cn(CCc3ccc(OC)cc3)c2=O)cc1 | -11% | 0 | -4% | -28% | u | u
COc1ccc(NC(=O)C[C@H]2C(=O)N(Cc3ccccc3)C[C@@H]2Cc2ccccc2)cc1 | x | u | -9% | 0% | u | 18µM*
C[C@H](NC(=O)c1[nH]cnc1C(=O)N[C@@H](C)CO)c1ccccc1 | x | 3 | 0% | -4% | 4% | 6%
CN(C)C(CNC(=O)c1cnc(Cl)c(Cl)c1)c1ccccc1 (centres undefined) | 4% | u | u | -4% | -25% | -11%
O=C(C[C@@H]1C[C@H]2c3cc(NC(=O)c4cccnc4)ccc3O[C@H]2[C@H](CO)O1)NCc1ccc(Oc2ccccc2)cc1 | x | 75 | u | -3% | 5.8µM* | 13µM*
O=C(CN1C(=O)NC2(CCCC2)C1=O)NCc1cccc(Cl)c1 | 0% | -59* | 13% | -1% | -17% | -17%
Cc1cc([N+](=O)[O-])ccc1NC(=O)CSc1nccn1C | x | x | 25% | 2% | x | x
O=S(=O)(c1ccc2c(Cl)cccc2c1)N1CCN(c2nc(-c3cccs3)nc3ccccc23)CC1 | x | x | x | x | -10% | -3%
COc1ccc2c(C)c(CC(=O)NCCc3ccccc3)c(=O)oc2c1OC | x | x | -5% | 1% | -14% | 0%
CCOc1[nH]c(/N=C/c2ccccc2)c(C#N)c1C#N | x | x | 19% | -21% | -25% | 6.3µM*
CC(=O)c1c(C)[nH]c(C(=O)OCc2ccccc2)c1C | 0% | -3 | -25% | -21% | 21µM* | u
SMILES | S-ASM inh | IL1B secr inh | TGFb SMAD3 inh | HepG2 tox | TDP1 cell noCPT | TDP1 cell CPT
COc1cc(NC(=O)c2cccnc2)ccc1NC(=O)c1ccccc1Cl | -7% | -66* | 11% | -17% | u | 5%
Cc1cc(C)cc(OCCN2CCOCC2)c1 | 4% | 8 | -16% | -15% | 4% | -11%
COc1ccccc1N1CCN(C(=O)c2cc(C(C)(C)C)oc2C)CC1 | -3% | -60* | u | 12% | 21µM* | u
CCn1c(=O)c(C(=O)NNC(=O)c2cccc(Cl)c2)c(O)c2ccccc21 | -6% | 11 | u | -56% | u | 23µM*
CC(Sc1nc(-c2ccccc2)cc(C(F)(F)F)n1)C(=O)NCCN1CCOCC1 (centres undefined) | -2% | -16 | 0% | -9% | -14% | 2%
Cc1cccc(C)c1NC(=O)/C(C#N)=C/c1cccs1 | 1% | -10 | 12% | -41% | u | 12µM*
COc1ccc(NS(=O)(=O)c2ccc(-c3cnc(C4CC4)o3)cc2)cc1Cl | x | x | u | -91% | 1.5µM* | 0.65µM*
NC(=O)c1cccc(-c2ccnc3c2CC(C(=O)Nc2ccccc2)O3)c1 (centres undefined) | x | -17 | 41% | 1% | -10% | -15%
O=C(c1cccc(S(=O)(=O)NCc2ccc3c(c2)OCO3)c1)N1CCCC1 | 3% | -7 | 1% | -12% | -21% | 1%
CCn1ncc(S(=O)(=O)N2CCN(c3cccc(OC)c3)CC2)c1C | 5% | 14 | u | -16% | 6% | 5%
CN(Cc1ccccc1)C(=O)C1CCCN(Cc2ccc(Cl)cc2)C1 (centres undefined) | 6% | u | 0% | -10% | 26µM* | -95%
Cc1[nH]c2ccccc2c1C(=O)COC(=O)c1nccnc1N | 100% | -30 | 13% | 6% | 9% | -3%
Cc1ccc(NC(=O)c2ccc([N+](=O)[O-])cc2Cl)nc1 | -3% | 0 | 9% | -2% | -11% | -10%
C/C(=N\NC(=O)c1cc(C)nc2ccccc12)c1ccccn1 | 2% | 143 | 4µM* | -37% | 0.73µM* | 1.5µM*
Cc1nc2sc3c(c2c(=N)n1N)CC(C)(C)OC3 | 11% | 4 | 3% | -16% | 0% | -2%
COc1ccc(-c2nc(SCC(=O)Nc3cccc(C(C)=O)c3)n[nH]2)cc1 | x | x | u | -2% | u | u
O=C(N/N=C/c1cc(Br)c(O)c(Br)c1)c1cc2c(ccc3ccccc32)o1 | -10% | -23 | -25% | -23% | u | 13µM*

Screening results as filed in PubChem.
